Most compounds without a hit are left out; they make up all but 18% or so of the library.
IL-1B inflam inh = blocks inflammasome-driven IL-1 beta release; THP-1 LPS/ATP IL-1B secretion, AlphaLISA, 16 h; hits give low values; activity change, % at 57.5 µM; hit rate 4.7% among 360,000; AID 743279; in the data active = activity change below about -50%; inconclusive = mostly about -30% to -49%
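Secreted IL-1B measured by AlphaLISA bead assay after 16 h compound exposure of THP-1 cells; compounds (final up to 57.5 uM) added 1 h before LPS (250 ng/mL) and ATP (1.25 mM) stimulation; lower signal means less secretion.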
TDP1 inh = TDP1 (human) enzyme inhibition. Potency, µM (top dose mostly 130 µM), hits mostly inhibitors. hit rate 0.28% among 350,000. recombinant TDP1, AlphaScreen DNA substrate cleavage; also: nearly all actives have a fitted effect of over 40% in size
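Recombinant E. coli-expressed Tdp1 (1 nM) preincubated with compound 15 min at RT, then 5'-biotin/3'-phosphotyrosine-FITC DNA substrate (15 nM) added for 5 min. AlphaScreen beads (10 ug/ml) added, 10 min RT; tyrosine-FITC cleavage read as signal loss.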
DT40 TDP1 no CPT = qHTS for Inhibitors of human tyrosyl-DNA phosphodiesterase 1 (TDP1): qHTS in cells in absence of CPT; DT40 Tdp1-/- hTDP1 cells, no CPT, ATP luminescence, 48 h; Potency, µM (highest dose often 46.2 µM), hits mostly inhibitors; hit rate 15% among 420,000; AID 686978, 2013; also: nearly all actives have a fitted effect of over 55% in size
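Chicken DT40 Tdp1-/- cells complemented with human TDP1, screened without camptothecin (DMSO vehicle only), 400 cells/well. Compounds pin-transferred, cells incubated at 37 °C for at least 48 hr. Growth read as ATP-dependent luminescence (CellTiter-Glo, 30 min at RT).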
Six1-Eya2 blk = blocks human Six1 binding to Eya2; AlphaScreen GST-Six1/His-Eya2 binding, biochemical; hits give low values; activity change, % (test concentration not listed); hit rate 0.56% among 360,000; in the data active = activity change below about -65%; inconclusive = mostly about -30% to -63%
Target sequence (O00167 whole entry, looked up): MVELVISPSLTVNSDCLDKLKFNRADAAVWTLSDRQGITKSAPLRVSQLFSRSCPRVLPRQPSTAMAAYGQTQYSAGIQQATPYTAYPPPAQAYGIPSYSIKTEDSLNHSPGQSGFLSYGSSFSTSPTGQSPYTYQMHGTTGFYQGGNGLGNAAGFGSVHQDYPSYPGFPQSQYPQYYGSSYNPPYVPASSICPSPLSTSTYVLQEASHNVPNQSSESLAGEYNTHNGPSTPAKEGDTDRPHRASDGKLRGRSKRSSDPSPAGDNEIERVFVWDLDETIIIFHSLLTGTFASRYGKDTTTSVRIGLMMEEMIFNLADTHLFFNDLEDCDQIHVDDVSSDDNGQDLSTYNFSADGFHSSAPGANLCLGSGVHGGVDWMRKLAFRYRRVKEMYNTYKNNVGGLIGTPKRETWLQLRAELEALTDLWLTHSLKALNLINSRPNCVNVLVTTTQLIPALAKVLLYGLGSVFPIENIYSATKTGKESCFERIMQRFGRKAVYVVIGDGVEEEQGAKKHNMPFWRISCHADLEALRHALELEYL
Target sequence (Q15475 whole entry, looked up): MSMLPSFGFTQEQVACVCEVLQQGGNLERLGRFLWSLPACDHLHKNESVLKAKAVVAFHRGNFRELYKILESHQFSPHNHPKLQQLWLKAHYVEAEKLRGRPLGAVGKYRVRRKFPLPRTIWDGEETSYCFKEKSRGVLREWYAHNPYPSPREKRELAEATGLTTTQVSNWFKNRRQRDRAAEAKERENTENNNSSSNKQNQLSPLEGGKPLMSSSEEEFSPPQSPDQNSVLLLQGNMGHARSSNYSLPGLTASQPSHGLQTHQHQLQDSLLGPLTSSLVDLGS
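Compounds are tested against tagged Six1 and Eya2 proteins bridged by glutathione donor and nickel acceptor beads; after a one-hour incubation at 37 °C without light, AlphaScreen emission is recorded.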
DT40 TDP1 CPT = growth inhibition of DT40 Tdp1-/-;hTDP1 cells with camptothecin (screen for TDP1 inhibitors); chicken DT40 Tdp1-/-;hTDP1 cells + 20 nM CPT, ATP luminescence, 48 h; AID 686979; Potency, µM (series often up to 46.2 µM), actives largely listed as inhibitors; hit rate 12% among 420,000; also: nearly all actives have a fitted effect of over 55% in size
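Chicken DT40 Tdp1-/- cells complemented with human TDP1, 400 cells/well, exposed to compounds plus 20 nM camptothecin for at least 48 h at 37 C; viability read as ATP content by CellTiter-Glo luminescence.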
CtBP-E1A blk = blocks the CtBP interaction with E1A; AlphaScreen GST-E1A/His-CtBP binding, 1536-well; hits give low values; activity change, % (no concentration beside the values); hit rate 0.49% among 340,000; AID 651724; in the data active = activity change below about -65%; inconclusive = mostly about -30% to -63%
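Steps: dispense buffer (Tris pH 8.0, NaCl 300 mM, TCEP 1 mM, BSA, Tween 20); add 5X protein mix (GST-E1A, His-CtBP, 125 nM each); pin 23 nL compound; 2 h at 37 °C, dark; add 5X beads (50 ug/mL); 1 h; read.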
Of the large screens only hits and unclear results are named; the others gave an inactive call. Unless noted, calls follow the shape of the dose curve; as a rule, active = well fitted curve in the direction sought with a large enough effect; inconclusive = small, poorly fitted or top-dose-only effect, or another doubt; inactive = no such curve, though single readings can be large; an effect the other way counts as inactive or inconclusive.

O=C(O)CS(=O)(=O)CC(=O)NCc1cccc(C(F)(F)F)c1	none
CN1C(=O)c2c(sc3c2CC(C)(C)SC3)N2CCN=C12	DT40 TDP1 no CPT 21µM, DT40 TDP1 CPT 21µM
Cc1ccc(NC(=O)c2ccccc2OCC(=O)c2ccccc2)cc1	DT40 TDP1 no CPT inconclusive, DT40 TDP1 CPT inconclusive
Cc1cnnc2c1-c1nonc1CC2	none
O=C1C2CCCCC2C(=O)N1c1ccc(NC2CCN(Cc3ccccc3)CC2)c([N+](=O)[O-])c1 (configuration not stated)	DT40 TDP1 no CPT inconclusive, DT40 TDP1 CPT inconclusive (no result: CtBP-E1A blk)
CN(C(=O)CSc1cn(CC(=O)N2CCOCC2)c2ccccc12)c1ccccc1	DT40 TDP1 no CPT inconclusive, DT40 TDP1 CPT inconclusive
Cc1cccc(N2CCN(C(=O)c3cc4n(n3)C(C(F)(F)F)CC(c3ccco3)N4)CC2)c1C (configuration not stated)	IL-1B inflam inh -55, DT40 TDP1 no CPT 15µM, DT40 TDP1 CPT 21µM
CC(OC(=O)/C=C/c1ccco1)C(=O)NC1CCCCC1 (configuration not stated)	DT40 TDP1 no CPT inconclusive (no result: TDP1 inh)
Cc1ccc(N(CC(=O)NCCc2ccc(Cl)cc2)S(=O)(=O)N(C)C)cc1	DT40 TDP1 no CPT inconclusive, DT40 TDP1 CPT inconclusive (no result: IL-1B inflam inh, Six1-Eya2 blk, CtBP-E1A blk)
COc1ccc(OC)c(NC(=O)C2CCCN(S(=O)(=O)c3cccc4cccnc34)C2)c1 (configuration not stated)	IL-1B inflam inh inconclusive, DT40 TDP1 no CPT 13µM, DT40 TDP1 CPT inconclusive
COc1ccc(C2(C)CC(=O)NC2=O)cc1 (configuration not stated)	none (no result: TDP1 inh)
Cc1cc(-c2nc3c4c5c(sc4[nH]c(=O)n3n2)CCC5)c(C)o1	TDP1 inh inconclusive
Cn1c(SCC(=O)O)nc2sc3c(c2c1=O)CCC3	none (no result: TDP1 inh, CtBP-E1A blk)
CCOc1ccc(C(=O)C(CN2CCOCC2)c2ccccc2)cc1 (configuration not stated)	IL-1B inflam inh -95, DT40 TDP1 no CPT 3.3µM, DT40 TDP1 CPT 3.3µM
CC1(OC(=O)CCc2ccccc2)C(=O)C=C2C=C(c3ccc(C#N)cc3)N(C3CCCC3)C=C2C1=O (configuration not stated)	DT40 TDP1 no CPT 15µM, DT40 TDP1 CPT 23µM
Cn1nc(-c2ccccc2)cc1NC(=O)Nc1ccc(F)cc1	DT40 TDP1 CPT inconclusive (no result: TDP1 inh)
CCOc1ccccc1C(=O)Nc1ccc(C(=O)c2ccccc2)cc1	DT40 TDP1 no CPT inconclusive, DT40 TDP1 CPT 23µM
Cc1cc2c(cc1C)C(c1cccc([N+](=O)[O-])c1)CC(=O)N2 (configuration not stated)	DT40 TDP1 no CPT 18µM, DT40 TDP1 CPT 23µM
C=CCn1c(SCC(=O)N2CCOCC2)nc(O)c(Cc2ccccc2)c1=O	DT40 TDP1 no CPT 13µM, DT40 TDP1 CPT inconclusive
CCN(C(=O)CSc1nc2ccccc2c(=O)n1-c1cccc(C)c1)C1CCS(=O)(=O)C1 (configuration not stated)	DT40 TDP1 no CPT inconclusive, DT40 TDP1 CPT 16µM
CC(C)c1ccc(NC(=O)N2CCN(c3ccc(Cl)c(Cl)c3)CC2)cc1	DT40 TDP1 no CPT 0.92µM, DT40 TDP1 CPT inconclusive (no result: IL-1B inflam inh, Six1-Eya2 blk, CtBP-E1A blk)
Cn1c(=O)c2cc(S(=O)(=O)NC(C(=O)Nc3cccc(F)c3)c3ccccc3)ccc2n(C)c1=O (configuration not stated)	DT40 TDP1 no CPT inconclusive, DT40 TDP1 CPT inconclusive
CC(=O)NS(=O)(=O)c1ccc(N2C(=O)CC(Sc3nccc(C)n3)C2=O)cc1 (configuration not stated)	none (no result: TDP1 inh)

High-throughput results deposited in PubChem by National Center for Advancing Translational Sciences (NCATS).
